# Activity calls are given as the source filed them.
# Tests used:
# [1] = test system: PRMT1 (protein arginine N-methyltransferase 1); test: PRMT1 binders on small-molecule microarrays, primary screen, biochemical, small-molecule microarray, 635 nm fluorescence (AID 1088); conditions: small-molecule microarray binding, higher = more signal;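 further: binding of Prmt1 protein to compounds spotted on small-molecule microarray slides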
# [2] = yeast growth modulation, basal conditions, primary screen, YJM789 clinical isolate, OD600, 24 h (AID 1089);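 further: growth of clinical yeast isolate S. cerevisiae YJM 789 seeded 1000 cells per well; test concentration not given here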; conditions: S. cerevisiae YJM789 growth, higher = more signal, called active from +8 up or from −8 down
# [3] = fission yeast growth modulation, primary screen, strain 972, OD600, 24 h, no modulator (AID 1090);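 further: basal condition with compound alone and no growth modifier present; test concentration not given here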; conditions: S. pombe 972 growth, higher = more signal, called active from +8 up or from −8 down
# [4] = S. cerevisiae growth modulation with rapamycin, primary screen, strain BY4716, OD600, 96 h (AID 1091); conditions: higher = more signal, called active from +8 up or from −8 down; further: test concentration not given here
# [5] = biological target: Torsin-1A-interacting protein 2 (Homo sapiens) (UniProt Q8NFQ8); test: LULL1 binders on small-molecule microarray, primary screen, cell lysate, human LULL1 lysate, 635/667 nm fluorescence (AID 1092); conditions: hLULL1 lysate binding, 635 nm fluorescence, higher = more signal;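 further: probe is lysate of COS7 cells overexpressing human LULL1; score merges per-feature 667 nm fluorescence with signal-to-noise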
# [6] = E. coli growth modulation, two-sided OD650, primary screen, E. coli filamentation project, strain DRC41, 24 h (AID 1093); conditions: OD650, 24 h, higher = more signal, called active from +8 up or from −8 down;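 further: MC1000 strain lacking acrAB efflux and sulA so SOS filamentation is blocked; test concentration not given here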
# [7] = small-molecule microarray binders of probe aLefty2, primary screen, biochemical, biotinylated probe, 635/667 nm fluorescence (AID 1094); conditions: higher = more signal;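 further: score merges spot fluorescence near 667 nm with spot signal-to-noise ratio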
# [8] = test system: Noggin (protein binding on small-molecule microarray); test: Noggin binders on small-molecule microarray, primary screen, biochemical, 635/667 nm fluorescence (AID 1095); conditions: 635 nm fluorescence, higher = more signal;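 further: score merges 667 nm feature fluorescence with signal to noise over triplicate slides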
# [9] = biological target: Neurogenic locus notch homolog protein 3 (Homo sapiens) (UniProt Q9UM47); test: NOTCH3 binders on small-molecule microarray, primary screen, biochemical, 635/667 nm fluorescence (AID 1096); conditions: NOTCH3 binding, 635 nm fluorescence, higher = more signal
# [10] = small-molecule microarray binders of probe aEGFR, primary screen, biochemical, biotinylated probe, 635/667 nm fluorescence (AID 1097); conditions: higher = more signal;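 further: probe is a biotinylated anti-EGFR antibody binding compounds printed on slides; score combines fluorescence near 667 nm and signal to noise of each spot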
# [11] = test system: Plasmodium falciparum Sir2 (PF13_0152, Sir2A); test: pfSir2 binders on small-molecule microarrays, primary screen, biochemical, small-molecule microarray, 635 nm fluorescence (AID 1098); conditions: small-molecule microarray binding, fluorescence 635 nm; higher = more signal;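 further: score merges spot fluorescence intensity with its signal-to-noise ratio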
# [12] = small-molecule microarray binders of probe aDKK1, primary screen, biochemical, biotinylated probe, 635/667 nm fluorescence (AID 1099); conditions: higher = more signal;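 further: score merges 667nm spot fluorescence with signal to noise across triplicate slides; reference of the scale not given here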
# [13] = small-molecule microarray binders of probe aCHRDL2, primary screen, biochemical, biotinylated probe, 635/667 nm fluorescence (AID 1100); conditions: higher = more signal
# [14] = splicing luciferase reporter signal modulators, primary screen, spliceosome inhibition project, cell-based, HEK293, splice +/- reporter (AID 1101); conditions: luminescence, 24 h, higher = more signal, called active from +8 up or from −8 down;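 further: HEK293 cells carrying a splicing-competent luciferase reporter gene; test concentration not given here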
# [15] = biological target: Fibroblast growth factor 10 (Homo sapiens) (UniProt O15520); test: FGF10 binders on small-molecule microarrays, primary screen, biochemical, small-molecule microarray, 635 nm fluorescence (AID 1102); conditions: FGF10 binding, fluorescence 635 nm, higher = more signal
# [16] = test system: glycogen synthase kinase-3 (GSK3A per assay name; protocol says GSK3B); test: GSK3 binders on small-molecule microarrays, primary screen, biochemical, small-molecule microarray, 635 nm fluorescence, GSK3A (AID 1103); conditions: small-molecule microarray binding, fluorescence 635 nm; higher = more signal; further: the record names both GSK3A and GSK3B
# [17] = biological target: Epidermal growth factor receptor (Homo sapiens) (UniProt P00533); test: EGFR binders on small-molecule microarrays, primary screen, biochemical, small-molecule microarray, 635 nm fluorescence (AID 1104); conditions: EGFR binding, higher = more signal;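 further: score merges 667 nm emission intensity with spot signal to noise over triplicate slides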
# [18] = biological target: Follistatin-related protein 3 (Homo sapiens) (UniProt O95633); test: FSTL3 binders on small-molecule microarrays, primary screen, biochemical, small-molecule microarray, 635 nm fluorescence (AID 1105); conditions: FSTL3 binding, higher = more signal;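 further: score merges emission near 667 nm and signal to noise per printed spot across three slides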
# [19] = biological target: Dickkopf-related protein 1 (Homo sapiens) (UniProt O94907); test: DKK1 binders on small-molecule microarrays, primary screen, biochemical, small-molecule microarray, 635 nm fluorescence scan (AID 1106); conditions: DKK1 binding, higher = more signal;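 further: score merges emission near 667 nm with signal to noise over three replicate slides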
# [20] = test system: Inhibin beta A chain (activin A); test: INHBA (activin A) binders on microarrays, primary screen, biochemical, small-molecule microarray, 635 nm fluorescence scan (AID 1107); conditions: small-molecule microarray binding, higher = more signal;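 further: mouse activin A protein probed at 4.33 µg/mL on printed slides; score merges bound-protein fluorescence near 667 nm with spot signal-to-noise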
# Chain of Dickkopf-related protein 1 (Homo sapiens) (O94907 whole entry, looked up): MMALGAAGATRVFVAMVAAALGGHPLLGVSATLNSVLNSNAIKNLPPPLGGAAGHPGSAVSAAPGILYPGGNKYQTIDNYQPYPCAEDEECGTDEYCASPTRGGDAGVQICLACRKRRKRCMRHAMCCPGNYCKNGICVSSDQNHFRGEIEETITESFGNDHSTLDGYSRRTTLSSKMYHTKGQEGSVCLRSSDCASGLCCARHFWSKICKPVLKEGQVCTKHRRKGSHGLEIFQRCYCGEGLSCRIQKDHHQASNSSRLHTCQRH
# Chain of Torsin-1A-interacting protein 2 (Homo sapiens) (Q8NFQ8 whole entry, looked up): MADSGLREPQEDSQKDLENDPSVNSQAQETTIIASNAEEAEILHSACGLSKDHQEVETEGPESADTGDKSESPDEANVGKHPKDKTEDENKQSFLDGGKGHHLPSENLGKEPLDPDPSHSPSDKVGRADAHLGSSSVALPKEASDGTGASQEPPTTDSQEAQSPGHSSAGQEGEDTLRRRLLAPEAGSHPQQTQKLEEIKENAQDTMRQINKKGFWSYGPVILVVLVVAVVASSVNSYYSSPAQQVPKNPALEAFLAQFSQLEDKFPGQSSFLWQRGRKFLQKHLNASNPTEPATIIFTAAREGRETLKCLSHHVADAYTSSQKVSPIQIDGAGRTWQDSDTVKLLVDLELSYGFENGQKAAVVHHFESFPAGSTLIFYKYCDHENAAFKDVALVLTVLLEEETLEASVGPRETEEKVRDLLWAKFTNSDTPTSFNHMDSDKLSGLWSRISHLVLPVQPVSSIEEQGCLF
# Chain of Epidermal growth factor receptor (Homo sapiens) (P00533 whole entry, looked up): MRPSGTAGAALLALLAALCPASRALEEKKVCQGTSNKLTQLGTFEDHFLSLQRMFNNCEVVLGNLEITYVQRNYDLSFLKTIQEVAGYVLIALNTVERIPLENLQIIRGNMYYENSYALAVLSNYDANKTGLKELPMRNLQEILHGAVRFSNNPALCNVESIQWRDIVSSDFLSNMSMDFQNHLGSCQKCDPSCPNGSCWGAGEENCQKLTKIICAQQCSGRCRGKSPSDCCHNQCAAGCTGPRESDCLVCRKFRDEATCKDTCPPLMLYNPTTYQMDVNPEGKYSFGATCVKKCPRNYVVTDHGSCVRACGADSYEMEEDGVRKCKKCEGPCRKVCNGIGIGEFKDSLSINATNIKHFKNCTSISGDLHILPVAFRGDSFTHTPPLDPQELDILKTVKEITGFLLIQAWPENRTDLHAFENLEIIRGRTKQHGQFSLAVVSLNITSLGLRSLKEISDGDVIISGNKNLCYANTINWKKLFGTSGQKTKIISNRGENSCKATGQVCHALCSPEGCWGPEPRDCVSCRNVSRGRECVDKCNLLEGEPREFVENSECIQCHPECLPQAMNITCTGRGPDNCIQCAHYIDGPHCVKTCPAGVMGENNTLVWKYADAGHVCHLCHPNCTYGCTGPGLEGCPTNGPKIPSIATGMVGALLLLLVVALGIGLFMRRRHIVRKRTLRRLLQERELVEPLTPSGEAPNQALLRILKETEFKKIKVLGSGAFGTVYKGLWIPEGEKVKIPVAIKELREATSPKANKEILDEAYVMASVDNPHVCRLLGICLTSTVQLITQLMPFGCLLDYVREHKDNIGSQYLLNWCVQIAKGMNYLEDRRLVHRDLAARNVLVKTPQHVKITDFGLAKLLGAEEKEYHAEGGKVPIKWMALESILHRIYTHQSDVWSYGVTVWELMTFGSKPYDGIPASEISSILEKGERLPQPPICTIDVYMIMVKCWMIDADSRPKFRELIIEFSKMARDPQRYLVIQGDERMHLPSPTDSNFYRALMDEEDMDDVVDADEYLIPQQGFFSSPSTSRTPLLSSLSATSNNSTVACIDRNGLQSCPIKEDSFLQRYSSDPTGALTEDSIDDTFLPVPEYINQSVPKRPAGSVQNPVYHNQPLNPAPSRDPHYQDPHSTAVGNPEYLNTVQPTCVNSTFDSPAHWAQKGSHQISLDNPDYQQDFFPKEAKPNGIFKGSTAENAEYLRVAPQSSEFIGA
# Chain of Fibroblast growth factor 10 (Homo sapiens) (O15520 whole entry, looked up): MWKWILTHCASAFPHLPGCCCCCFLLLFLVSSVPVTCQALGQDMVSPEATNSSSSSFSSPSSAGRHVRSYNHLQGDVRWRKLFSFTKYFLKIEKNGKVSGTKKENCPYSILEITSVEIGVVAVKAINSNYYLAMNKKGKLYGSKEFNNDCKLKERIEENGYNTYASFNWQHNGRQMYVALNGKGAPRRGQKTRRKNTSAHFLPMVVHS
# Chain of Follistatin-related protein 3 (Homo sapiens) (O95633 whole entry, looked up): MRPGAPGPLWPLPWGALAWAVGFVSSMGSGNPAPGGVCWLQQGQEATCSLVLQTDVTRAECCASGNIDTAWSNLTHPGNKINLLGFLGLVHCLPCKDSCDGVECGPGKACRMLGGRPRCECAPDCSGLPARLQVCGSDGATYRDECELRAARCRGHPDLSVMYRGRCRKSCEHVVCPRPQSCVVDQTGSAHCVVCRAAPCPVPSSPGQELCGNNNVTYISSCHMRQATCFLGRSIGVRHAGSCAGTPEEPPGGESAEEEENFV
# Chain of Neurogenic locus notch homolog protein 3 (Homo sapiens) (Q9UM47 whole entry, looked up): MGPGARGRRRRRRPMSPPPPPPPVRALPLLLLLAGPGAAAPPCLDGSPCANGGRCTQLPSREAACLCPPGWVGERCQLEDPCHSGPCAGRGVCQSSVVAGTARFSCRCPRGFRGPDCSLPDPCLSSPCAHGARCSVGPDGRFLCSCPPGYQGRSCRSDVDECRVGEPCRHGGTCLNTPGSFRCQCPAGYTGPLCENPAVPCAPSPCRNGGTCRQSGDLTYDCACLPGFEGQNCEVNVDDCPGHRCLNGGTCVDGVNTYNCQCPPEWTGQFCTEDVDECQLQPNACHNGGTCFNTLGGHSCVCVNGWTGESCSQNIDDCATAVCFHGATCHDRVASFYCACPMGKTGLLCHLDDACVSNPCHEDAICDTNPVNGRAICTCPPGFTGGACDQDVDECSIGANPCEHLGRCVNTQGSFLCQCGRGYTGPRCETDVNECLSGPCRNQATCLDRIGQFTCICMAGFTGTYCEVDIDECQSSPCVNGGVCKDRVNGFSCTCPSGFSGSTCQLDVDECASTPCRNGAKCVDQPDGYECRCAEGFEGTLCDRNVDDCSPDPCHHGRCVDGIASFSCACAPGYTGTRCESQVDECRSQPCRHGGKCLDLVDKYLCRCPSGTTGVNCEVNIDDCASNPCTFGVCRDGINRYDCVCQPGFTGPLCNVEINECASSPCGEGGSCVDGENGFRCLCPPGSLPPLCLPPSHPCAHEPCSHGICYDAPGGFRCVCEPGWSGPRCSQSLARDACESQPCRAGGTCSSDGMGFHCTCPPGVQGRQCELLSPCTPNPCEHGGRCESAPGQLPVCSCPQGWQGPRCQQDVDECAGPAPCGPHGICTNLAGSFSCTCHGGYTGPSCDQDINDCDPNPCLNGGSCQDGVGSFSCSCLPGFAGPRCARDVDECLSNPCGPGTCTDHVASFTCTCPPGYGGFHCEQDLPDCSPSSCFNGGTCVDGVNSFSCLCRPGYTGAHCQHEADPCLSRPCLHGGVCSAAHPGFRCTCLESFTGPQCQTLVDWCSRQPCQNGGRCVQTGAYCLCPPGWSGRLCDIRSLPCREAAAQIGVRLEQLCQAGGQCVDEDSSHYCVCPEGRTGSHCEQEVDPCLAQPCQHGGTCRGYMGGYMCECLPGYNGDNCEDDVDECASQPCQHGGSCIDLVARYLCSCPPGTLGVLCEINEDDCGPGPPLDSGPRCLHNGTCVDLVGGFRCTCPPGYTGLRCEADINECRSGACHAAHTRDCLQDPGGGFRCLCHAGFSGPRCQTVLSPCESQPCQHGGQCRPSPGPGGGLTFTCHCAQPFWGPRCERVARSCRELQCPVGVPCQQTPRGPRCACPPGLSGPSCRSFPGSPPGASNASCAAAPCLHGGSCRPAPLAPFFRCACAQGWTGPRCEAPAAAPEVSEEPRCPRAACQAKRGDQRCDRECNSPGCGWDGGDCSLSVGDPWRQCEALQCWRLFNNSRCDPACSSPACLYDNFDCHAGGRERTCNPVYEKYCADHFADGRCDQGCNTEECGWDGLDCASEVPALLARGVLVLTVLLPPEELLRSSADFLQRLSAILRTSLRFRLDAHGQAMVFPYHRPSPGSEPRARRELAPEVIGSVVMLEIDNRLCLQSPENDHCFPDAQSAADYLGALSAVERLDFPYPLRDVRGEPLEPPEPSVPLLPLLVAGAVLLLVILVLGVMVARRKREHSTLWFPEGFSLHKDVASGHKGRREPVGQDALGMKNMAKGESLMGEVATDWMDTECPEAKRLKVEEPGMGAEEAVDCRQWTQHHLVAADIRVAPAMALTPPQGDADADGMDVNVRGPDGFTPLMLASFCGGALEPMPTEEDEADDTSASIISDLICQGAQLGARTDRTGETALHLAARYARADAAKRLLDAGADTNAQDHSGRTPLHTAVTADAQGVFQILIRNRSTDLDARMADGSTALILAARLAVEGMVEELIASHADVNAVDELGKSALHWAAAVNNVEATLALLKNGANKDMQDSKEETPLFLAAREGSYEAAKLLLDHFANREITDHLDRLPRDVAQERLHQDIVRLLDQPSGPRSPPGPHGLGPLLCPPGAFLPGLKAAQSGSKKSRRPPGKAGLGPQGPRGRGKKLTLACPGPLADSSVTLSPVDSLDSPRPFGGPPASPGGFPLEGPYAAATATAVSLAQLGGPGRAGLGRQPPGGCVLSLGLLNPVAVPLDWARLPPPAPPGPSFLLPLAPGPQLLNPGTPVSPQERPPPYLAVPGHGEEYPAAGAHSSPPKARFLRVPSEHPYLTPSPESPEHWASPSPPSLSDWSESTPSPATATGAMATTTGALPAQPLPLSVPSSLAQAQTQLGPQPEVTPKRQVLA
Structure (SMILES),composite z-score [1],z-score [2],z-score [3],z-score [4],composite z-score [5],z-score [6],composite z-score [7],composite z-score [8],composite z-score [9],composite z-score [10],composite z-score [11],composite z-score [12],composite z-score [13],z-score [14],composite z-score [15],composite z-score [16],composite z-score [17],composite z-score [18],composite z-score [19],composite z-score [20]
CCCCCCc1nc(-c2ccc(-c3ccc(Cl)c(Cl)c3)o2)cc2c1[Si](C(C)C)(C(C)C)OC2,-0.849,-0.625 (inactive),-7.54 (inactive),3.66 (inactive),0.582,0.66 (inactive),-0.159,-0.561,-0.453,-0.257,-0.143,-0.269,0.207,-2.26 (inactive),-1.31,-1.22,-1.01,-0.816,-0.793,0.522
CN(C)CCCC[C@@H]1NC(=O)[C@@H]2C[C@H](C(=O)NCCCCCN)[C@H](c3cccc(OCCO)c3)N2C1=O,1.32,-5.45 (inactive),-3.9 (inactive),-0.962 (inactive),1.96,2.65 (inactive),-0.0592,1.17,1.04,-0.0943,0.789,-0.0024,-0.21,-1.66 (inactive),0.824,1.16,0.428,0.567,0.565,-0.401
CC(C)C[C@@H]1NC(=O)[C@@]23C(=O)N[C@@H](Cc4ccccc4)C2[C@H](C)[C@@]2(C)O[C@H]2C3/C=C/C/C=C\CNC(=O)CNC1=O (stereo not given in full),0.514,-0.135 (inactive),-1.1 (inactive),-0.159 (inactive),2.23,-0.52 (inactive),0.0207,0.609,0.53,-0.0812,1.19,-0.268,-0.51,0.103 (inactive),0.452,0.202,0.127,0.768,0.268,1.4

# Source: PubChem BioAssay
